Data on 16 compounds can be found in PubChem BioAssay.

For assay [1], the system named is XIP peptide (Xip251-270) binding. The assay can be described thus: XIP fragment 251-270 binding compounds – biochemical, small-molecule microarray, fluorescence 635/667 nm, 0.1 µg/mL protein, primary screen (AID 1182). Particulars: fluorescent protein binding, 635 nm, higher = more signal, called active from +8 up or from −8 down.
A further assay deals with XIP peptide (Xip251-270). Description: compounds binding XIP fragment 251-270 – biochemical, small-molecule microarray, fluorescence 635/667 nm, 0.5 µg/mL protein, primary screen (AID 1183). Particulars: fluorescence 635 nm, higher = more signal.
Assay [2] can be described thus: blood-stage malaria parasite viability loss – strain 3D7, DAPI fluorescence, 100 nL, primary screen (AID 1184).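 Further: parasites grown inside human red blood cells in medium with human serum.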 Particulars: P. falciparum 3D7 growth, 3 d, higher = more signal.
The target of assay [3] is Homeobox protein Hox-A13 (Mus musculus) (UniProt Q62424). Description: disruptors of Hoxa13 oligonucleotide interaction – biochemical, fluorescence polarization, labeled oligonucleotide, primary screen (AID 1185). The conditions noted are these: Hoxa13:DNA binding, 15 min, higher = more signal, called active from +8 up or from −8 down.
Sequence of Homeobox protein Hox-A13 (Mus musculus) (Q62424 whole entry, looked up): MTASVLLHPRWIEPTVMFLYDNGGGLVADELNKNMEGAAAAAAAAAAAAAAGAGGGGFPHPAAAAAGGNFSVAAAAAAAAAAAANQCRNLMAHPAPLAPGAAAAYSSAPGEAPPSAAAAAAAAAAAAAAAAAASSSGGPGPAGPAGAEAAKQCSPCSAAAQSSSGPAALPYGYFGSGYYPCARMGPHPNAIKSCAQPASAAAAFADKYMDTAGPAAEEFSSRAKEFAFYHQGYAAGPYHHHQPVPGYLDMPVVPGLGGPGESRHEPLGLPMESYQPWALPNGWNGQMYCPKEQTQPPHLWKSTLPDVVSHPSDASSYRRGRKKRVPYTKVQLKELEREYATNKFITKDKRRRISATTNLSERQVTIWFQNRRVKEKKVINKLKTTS
Assay [4] can be described thus: blockers of DNA damage checkpoint Chk1 activation – imaging, HeLa, hydroxyurea, phospho-Chk1 antibody, percent positive cells, primary screen (AID 1186). The conditions noted are these: hydroxyurea-induced phospho-Chk1 immunofluorescence imaging, higher = more signal.
Assay [5] is described as follows: blockers of DNA damage checkpoint Chk1 activation – imaging, HeLa, hydroxyurea, phospho-Chk1 nuclear intensity, primary screen (AID 1187). The conditions noted are these: hydroxyurea-induced phospho-Chk1 immunofluorescence imaging, higher = more signal.

The structures appear in SMILES notation. Calls of active or inactive are those of the source. Unless noted, how the calls were made is not given here.

Turning to `C=CCC(OC(C)=O)[C@@H]1[C@@H](N(Cc2cccc3ccccc23)C(=O)c2cccc3ccccc23)c2cc(OCCCO)ccc2N1C(=O)c1ccc2ccccc2n1` (stereo partly specified), the composite z-score in assay [1] is 0.376 (inactive); in the assay with XIP peptide (Xip251-270) it was 0.343. The z-score in assay [2] is -1.29; in assay [3] it was -2.11 (inactive); in assay [4] it was 0.316 (inactive); in assay [5], 0.545 (inactive).
Turning to `O=C1OCCC=C[C@H]2OC34C=CCN(Cc5ccccc5)C(=O)[C@H]3N(CCCCCO)C(=O)[C@@H]4C12` (stereo partly specified), the composite z-score in assay [1] is 1.16 (inactive); with XIP peptide (Xip251-270) it was -0.0335. Further, the z-score in assay [2] is 0.0195; in assay [3] it was -4.46 (inactive); in assay [4], -0.218 (inactive); in assay [5], 0.534 (inactive).
With `CCOC(=O)C1=CCC(C(C)(C)C)N(S(=O)(=O)c2ccc(C)cc2)C1` (stereo unspecified), the composite z-score in assay [1] is 0.548 (inactive); with XIP peptide (Xip251-270), 0.806. Also, the z-score in assay [2] is -0.797; in assay [3], -4.56 (inactive); in assay [4], -1.42 (inactive); in assay [5] it was -1.98 (inactive).
With `O=C1OCC=C[C@H]2OC34C=CCN(c5ccc(Cl)cc5)C(=O)[C@H]3N(CCCCCCO)C(=O)[C@@H]4[C@@H]12` (stereo partly specified), the composite z-score in assay [1] is -0.513 (inactive); with XIP peptide (Xip251-270), -1.03. The z-score in assay [2] is -0.358; in assay [3], -4.21 (inactive); in assay [4] it was -0.181 (inactive); in assay [5] it was -0.0007 (inactive).
With `O=C1O[C@@H](c2ccccc2)[C@@H](c2ccccc2)N2[C@@H](c3ccc(O)cc3)[C@]3(C(=O)Nc4ccc(C#CC5(O)CCCCCC5)cc43)[C@@H](C(=O)N3CCCCCCC3)[C@H]12`, the composite z-score in assay [1] is 1.51 (inactive); in the assay on XIP peptide (Xip251-270), 0.855. Besides, the z-score was -0.667 in assay [2], 1.7 (inactive) in assay [3], -0.129 (inactive) in assay [4] and -0.0414 (inactive) in assay [5].
For the compound `CC(C)CNC(=O)[C@@H]1c2ccccc2C(=O)N(Cc2cc(C(F)(F)F)cc(C(F)(F)F)c2)[C@H]1c1ccc(CO)cc1`, the composite z-score in assay [1] is -0.133 (inactive); in the assay with XIP peptide (Xip251-270), -0.308. In addition, the z-score in assay [2] was -1.2; in assay [3], -1.46 (inactive); in assay [4] it was -0.236 (inactive); in assay [5], 0.21 (inactive).
In the case of `COC(=O)[C@@]1(Cc2ccc(OC)cc2)[C@H]2c3cc(C(=O)N4CCCC4)n(Cc4ccccn4)c3C[C@H]2CN1C(=O)c1ccccc1`, the values for the composite z-score (in assay [1]; with XIP peptide (Xip251-270)) were -0.22 (inactive) and 0.329, respectively. The z-score in assay [2] is -1.43; in assay [3], -5.86 (inactive); in assay [4], 0.613 (inactive); in assay [5], 0.451 (inactive).
`C=CC[C@@]1(C(=O)N2CCOCC2)N=C(c2ccc(OCCCO)cc2)O[C@@H]1c1ccccc1N=[N+]=[N-]`: the composite z-score in assay [1] is 1.18 (inactive); with XIP peptide (Xip251-270), 0.598. Moreover, the z-score is -1.75 in assay [2], -3.44 (inactive) in assay [3], -0.217 (inactive) in assay [4] and -0.141 (inactive) in assay [5].
Consider `COCCOC(=O)N1C(=O)[C@@]2(c3cc(C#CCNC(N)=O)ccc31)[C@H](C(=O)N1CCN(c3ncccn3)CC1)[C@H]1C(=O)O[C@H](c3ccccc3)[C@H](c3ccccc3)N1[C@@H]2c1ccccc1OCCO`, for which the figures for the composite z-score (in assay [1]; in the assay with XIP peptide (Xip251-270)) were 1.56 (inactive) and 0.588, respectively. The z-score in assay [2] was -2.4; in assay [3] it was -1.39 (inactive); in assay [4], 0.197 (inactive); in assay [5], 0.886 (inactive).
In the case of `C=CCNC(=O)[C@H]1[C@@H]2C(=O)O[C@@H](c3ccccc3)[C@@H](c3ccccc3)N2[C@@H](c2ccc(O)cc2)[C@]12C(=O)N(C(=O)OCCOC)c1ccc(C#CCCO)cc12`, the composite z-score was 0.855 (inactive) in assay [1] and 0.72 in the assay on XIP peptide (Xip251-270). In addition, the z-score in assay [2] was -0.353; in assay [3], -3.9 (inactive); in assay [4], -0.537 (inactive); in assay [5], -0.532 (inactive).
Consider `C=CCNC(=O)[C@@H]1[C@H]2C(=O)O[C@H](c3ccccc3)[C@H](c3ccccc3)N2[C@H](c2ccc(OCCO)cc2)[C@@]12C(=O)Nc1ccccc12`, for which the composite z-score is 0.0997 (inactive) in assay [1] and 0.371 in the assay with XIP peptide (Xip251-270). For the same compound, the z-score was -1.09 in assay [2], -4.6 (inactive) in assay [3], -0.122 (inactive) in assay [4] and -0.303 (inactive) in assay [5].
`COc1cc2c(cc1OC)CN(C(=O)[C@@H]1[C@H]3C(=O)O[C@H](c4ccccc4)[C@H](c4ccccc4)N3[C@H](c3ccccc3OCCO)[C@@]13C(=O)Nc1ccc(C#CCNC(N)=O)cc13)CC2`: the results for the composite z-score (in assay [1]; in the assay with XIP peptide (Xip251-270)) were 0.12 (inactive) and 0.811, respectively. The z-score was -2.17 in assay [2], 2.09 (inactive) in assay [3], -0.229 (inactive) in assay [4] and -0.232 (inactive) in assay [5].
As for `COc1ccc([Si](C)(C)[C@H]2[C@H](CCn3cc([C@H](O)c4ccccc4)nn3)O[C@@]3(C(=O)N(Cc4cccc(N5CCC5=O)c4)c4ccccc43)[C@@H]2C)cc1`, the values for the composite z-score (in assay [1]; in the assay on XIP peptide (Xip251-270)) were 0.275 (inactive) and 0.444, respectively. Also, the z-score in assay [2] is -1.98; in assay [3], -2.56 (inactive); in assay [4], -1.17 (inactive); in assay [5], -0.364 (inactive).
For `Cc1ccc(S[C@]2(C(=O)O)CC(=O)N(C3Cc4ccccc4C3)[C@@H]2c2ccc(CO)cc2I)cc1`, the composite z-score in assay [1] is -0.33 (inactive); with XIP peptide (Xip251-270) it was 0.464. Moreover, the z-score in assay [2] is -0.111; in assay [3] it was -2.79 (inactive); in assay [4] it was 0.229 (inactive); in assay [5] it was 0.584 (inactive).
Turning to `CCCCC=C[C@@H](NC(=O)c1ccco1)c1ccccc1`, the values for the composite z-score (in assay [1]; with XIP peptide (Xip251-270)) were 0.193 (inactive) and 0.511, respectively. Also, the z-score in assay [2] was -1.19; in assay [3] it was -0.806 (inactive); in assay [4], -0.164 (inactive); in assay [5] it was -0.7 (inactive).
With `COCCOC(=O)N1C(=O)[C@@]2(c3cc(C#CC4=CCCCC4)ccc31)[C@H](C(=O)NC[C@H](O)c1ccccc1)[C@H]1C(=O)O[C@H](c3ccccc3)[C@H](c3ccccc3)N1[C@@H]2c1ccc(O)cc1`, the composite z-score is 0.304 (inactive) in assay [1] and 0.744 with XIP peptide (Xip251-270). For the same compound, the z-score in assay [2] is -1.39; in assay [3], -0.485 (inactive); in assay [4] it was 0.279 (inactive); in assay [5], 0.475 (inactive).
